PAFAH2 FP inh: PAFAH2 enzyme inhibitors, primary screen, biochemical, fluorescence polarization, human | Platelet-activating factor acetylhydrolase 2, cytoplasmic (Homo sapiens), Q99487 | recombinant PAFAH2, FP-rhodamine activity probe | inhibition, % at 3.39 µM | 340,000 tested, 0.99% active;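 active = inhibition above the mean over all tested compounds plus 3 SD, cut at about 30% in these data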;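 also: inhibitors block probe labeling of enzyme so polarization drops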
ZTA counter: counter-screen for EBNA-1 inhibitors: inhibitors of Epstein-Barr virus ZTA | P03206 | ZTA-DNA binding, fluorescence polarization | inhibition, % at 11 µM | 320,000 tested, 0.15% active; in the data active = inhibition above about 33%
Target sequence (P03206 whole entry, looked up): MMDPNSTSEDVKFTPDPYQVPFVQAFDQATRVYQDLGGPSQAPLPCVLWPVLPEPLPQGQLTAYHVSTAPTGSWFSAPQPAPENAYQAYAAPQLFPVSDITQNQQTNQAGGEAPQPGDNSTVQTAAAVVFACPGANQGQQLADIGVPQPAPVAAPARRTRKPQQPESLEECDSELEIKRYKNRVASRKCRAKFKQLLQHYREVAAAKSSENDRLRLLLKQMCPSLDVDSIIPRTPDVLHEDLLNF
rCAG binder: binders of r(CAG) RNA repeats, primary screen, biochemical, fluorescence; AID 651821, 2012; inhibition, % at 3 µM; 370,000 tested, 1.3% active; r(CAG) RNA repeat, TO-PRO-1 dye displacement fluorescence;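 active = inhibition above the plate cutoff, the mean of all test compounds on that plate plus 3 SD, cut at about 35% in these data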;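 also: higher means more dye released from RNA so lower well fluorescence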
PAFAH1B2 FP inh: PAFAH1B2 enzyme inhibitors, primary screen, biochemical, fluorescence polarization, human; recombinant PAFAH1B2, FP-rhodamine activity probe; Platelet-activating factor acetylhydrolase IB subunit alpha2 (Homo sapiens), P68402; 340,000 tested, 1.2% active; inhibition, % at 3.39 µM;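 active = inhibition above the mean of all tested compounds plus 3 SD, cut at about 24% in these data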
PAFAH1B3 inh: PAFAH1B3 enzyme inhibitors, primary screen, biochemical, fluorescence polarization, human | Platelet-activating factor acetylhydrolase IB subunit alpha1 (Homo sapiens), Q15102 | recombinant PAFAH1B3, FP-rhodamine probe | inhibition, % at 3.39 µM | 340,000 tested, 0.28% active | AID 492972, 2010;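 active = inhibition above the screen-wide average of all tested compounds plus 3 SD, cut at about 25% in these data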
Target sequence (Q15102 whole entry, looked up): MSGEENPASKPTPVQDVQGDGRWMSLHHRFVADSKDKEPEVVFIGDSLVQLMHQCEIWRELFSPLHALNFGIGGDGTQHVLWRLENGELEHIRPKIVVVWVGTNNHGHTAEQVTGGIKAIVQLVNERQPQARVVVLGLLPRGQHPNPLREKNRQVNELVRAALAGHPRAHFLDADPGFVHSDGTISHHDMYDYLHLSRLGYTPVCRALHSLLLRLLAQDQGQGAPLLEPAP
EBNA-1 inhibitor: EBNA-1 DNA-binding inhibitors, primary screen, biochemical, fluorescence polarization; inhibition, % at 14.8 µM; 300,000 tested, 0.34% active; AID 1950, 2009; in the data active = inhibition above about 28%
PAFAH2 confirm: PAFAH2 enzyme inhibitors, confirmation, biochemical, fluorescence polarization, human; recombinant PAFAH2, FP-rhodamine activity probe; 2,300 tested, 65% active; shares compounds with PAFAH2 FP inh; inhibition, % at 3.39 µM;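 active = mean inhibition over three repeats above a set limit taken from the earlier primary screen, cut at about 30% in these data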;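 also: inhibitor blocks binding of rhodamine activity probe so polarization falls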
A number is an active result; i = inactive; nt = no result shown. Compounds with a hit are over-represented: about 2.9% of the library has one in this group of screens.

SMILES	PAFAH2 FP inh	ZTA counter	rCAG binder	PAFAH1B2 FP inh	PAFAH1B3 inh	EBNA-1 inhibitor	PAFAH2 confirm
N=C1/C(=C/c2ccc(Br)o2)C(=O)N=C2SC(CC(=O)N3CCCC3)=NN12	31.4	i	i	i	i	i	i
COC(=O)[C@]12C[C@H](CC(=O)NCCc3ccccc3OC)C(=O)N(Cc3cccc4ccccc34)C1=C[C@H](C(C)C)O[C@@H]2C1CC1	nt	nt	i	nt	nt	nt	nt
CCc1ccc2nc(N(CCCN(C)C)C(=O)c3ccc(S(=O)(=O)N4CCCC4)cc3)sc2c1	i	i	i	i	i	i	nt
O=C1NC(=O)/C(=C/c2ccc(-c3cccc([N+](=O)[O-])c3)o2)S1	i	nt	i	i	i	nt	nt
COC(=O)[C@]12C[C@H](CC(=O)NCc3ccc(C)o3)C(=O)N(Cc3ccco3)C1=C[C@H](C(C)C)O[C@@H]2C1CC1	nt	nt	i	nt	nt	nt	nt
O=Cc1ccc(O)c(O)c1	i	i	i	i	i	i	nt
CCCCNC(=O)C(NC(=O)c1cccs1)C(=O)c1ccccc1 (stereo not drawn)	nt	nt	i	nt	nt	nt	nt
CCC(=O)c1ccc(OC(=O)N2CCOCC2)cc1	35.1	i	i	i	i	i	i
Cn1c(=O)c2cc(NC(=S)NC3CC3)ccc2n1C/C=C/c1ccccc1	nt	nt	i	nt	nt	nt	nt
COc1cc(N)c(Cl)cc1C(=O)OCC(=O)NC1CCCC1	47.6	i	i	i	i	i	33.5
Cc1ccc(-c2nc3ccccc3n2C(C(=O)NC(C)(C)C)C2CC2)cc1 (stereo not drawn)	nt	nt	i	nt	nt	nt	nt
O=C(COC(=O)C1CCCCC1)Nc1cc([N+](=O)[O-])ccc1F	48.9	i	i	i	i	i	i
O=C(COC(=O)c1cccc(N2C(=O)C3CC=CCC3C2=O)c1)c1ccccc1 (stereo not drawn)	35	i	i	i	i	i	i
CC(OC(=O)c1ccc(CN2CCCC2=O)cc1)C(=O)Nc1ccc(Cl)cc1 (stereo not drawn)	i	i	i	i	i	nt	nt
Cc1cccc(C(=O)OCC(=O)N2CCCC2=O)c1O	38	i	i	i	i	nt	i
COc1cc(NC(=O)COC(=O)C2CC2)c(C)cc1[N+](=O)[O-]	46	i	i	i	i	i	i
Cc1ccc(C(=O)OCC(=O)Nc2cc(S(C)(=O)=O)ccc2Cl)cc1S(=O)(=O)N1CCCCC1	64.1	i	i	i	i	i	54.4
CCOc1ncccc1C(=O)OCC(=O)Nc1cc(S(=O)(=O)N2CCOCC2)ccc1C	42	i	i	i	i	i	39
COc1ccc(C(=O)OCC(=O)Nc2cc(C)on2)c(OC)c1OC	68	i	i	i	i	i	65
O=C(COC(=O)/C=C/c1ccco1)NC1CCCCC1	77	i	i	i	i	nt	82
CCOCC(=O)OCC(=O)Nc1cc(OC)c([N+](=O)[O-])cc1C	i	i	i	i	i	i	nt
CN1C(=O)c2cc(NC(=O)Nc3ccccc3)ccc2OC[C@H]2O[C@@H](CC(=O)NCC(F)(F)F)CC[C@@H]21	nt	nt	i	nt	nt	nt	nt
CCOC(=O)c1sc2nc3c(SCC(=O)O)cc(C(=O)c4ccccc4O)cn3c(=O)c2c1C	i	i	i	i	i	i	nt
O=C(COC(=O)/C=C/c1ccc(OC(F)F)cc1)Nc1ccc(N2CCOCC2)cc1	i	i	i	i	i	i	nt
CC(C)(C)c1ccc(OC(=O)N2CCOCC2)cc1	30.3	i	i	i	i	i	38.3
SMILES	PAFAH2 FP inh	ZTA counter	rCAG binder	PAFAH1B2 FP inh	PAFAH1B3 inh	EBNA-1 inhibitor	PAFAH2 confirm
CCOC(=O)[C@]12CCCC=C1N(Cc1ccccc1)C(=O)[C@H](CC(=O)N1CCCC1)C2	nt	nt	i	nt	nt	nt	nt
COc1ccccc1Nc1nc(C)nc2c1oc1ccccc12	i	i	i	i	i	i	nt
C[C@@H]1[C@@H](c2ccccc2)c2cc3ccccc3nc2C(=O)C[C@@H]1C(=O)N1CCCC1	nt	nt	i	nt	nt	nt	nt
CC(C)(C)c1ccc(-c2cn(C[C@H](Cc3ccccc3)n3c(=O)c4ccccc4n3Cc3ccccc3)nn2)cc1	nt	nt	i	nt	nt	nt	nt
CCOc1ncccc1C(=O)OCC(=O)Nc1ccc(C)c(S(=O)(=O)N2CCOCC2)c1	75	i	i	i	i	i	76
CSc1ncccc1C(=O)OCC(=O)Nc1ccc(C)c(S(=O)(=O)N2CCOCC2)c1	i	nt	i	i	i	nt	nt
Cc1ccc(C(=O)Nn2c(N)c(S(=O)(=O)c3ccc(C)cc3)c3nc4ccccc4nc32)cc1	i	i	i	i	i	i	nt
Oc1ccc2ccccc2c1N=Nc1ccccc1F	i	i	i	i	i	i	nt
